Most compounds without a hit are left out; they make up all but 6.2% or so of the library.
RORgamma inh – qHTS for inhibitors of ROR gamma transcriptional activity; Potency, µM (titrated, usually from 53.6 µM), most hits filed as inhibitors; Drosophila S2 Gal4-RORgamma UAS-luciferase reporter, 20 h; Nuclear receptor ROR-gamma (Mus musculus), P51450; AID 2551, 2010; hit rate 5.4% among 310,000; further: nearly all actives have a fitted effect of over 60% in size
Target sequence (P51450 whole entry, looked up, the tested form may be a part): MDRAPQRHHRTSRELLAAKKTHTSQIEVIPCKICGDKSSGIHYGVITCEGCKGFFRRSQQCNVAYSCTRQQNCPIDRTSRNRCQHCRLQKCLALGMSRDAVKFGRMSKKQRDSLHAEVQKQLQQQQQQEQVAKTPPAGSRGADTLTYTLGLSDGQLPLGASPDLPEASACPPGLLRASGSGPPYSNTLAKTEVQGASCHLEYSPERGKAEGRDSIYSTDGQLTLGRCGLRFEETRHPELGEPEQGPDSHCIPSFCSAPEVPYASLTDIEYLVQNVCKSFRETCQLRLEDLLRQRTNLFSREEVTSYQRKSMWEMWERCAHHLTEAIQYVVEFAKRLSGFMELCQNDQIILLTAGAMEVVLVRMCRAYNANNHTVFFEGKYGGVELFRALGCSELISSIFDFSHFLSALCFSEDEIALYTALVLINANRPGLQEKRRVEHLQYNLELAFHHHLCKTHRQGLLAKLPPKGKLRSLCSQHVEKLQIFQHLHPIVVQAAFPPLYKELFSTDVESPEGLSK
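ROR gamma transcriptional activity was tracked as Gal4-UAS luciferase output in stably transfected Drosophila Schneider cells, with compound added 1 hr before 700 uM copper sulfate induction and a 20 hr ambient-temperature incubation.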
KinaseGlo FLuc – Counterscreen for Luciferase (Kinase-Glo TM) Inhibition. Luciferin 4-monooxygenase (Photuris pensylvanica), Q27757. Potency, µM (highest dose often 38.3 µM), usual class: inhibitors. Kinase-Glo luciferase, ATP luminescence, 8 min. hit rate 0.28% among 200,000; further: nearly all actives have a fitted effect of over 60% in size
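Inhibition of Kinase-Glo luciferase light generation was assessed at 10 uM ATP in pH 7.2 imidazole buffer, with luminescence measured after eight minutes at ambient temperature.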
VP16 counter – VP16 counterscreen qHTS for inhibitors of ROR gamma transcriptional activity; Drosophila S2 Gal4-VP16 UAS-luciferase, luminescence, 20 h; Potency, µM (series often up to 53.6 µM), hits mostly inhibitors; hit rate 3.5% among 310,000;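 further: Gal4-VP16 expression switched on by copper sulfate through the metallothionein promoter; nearly all actives have a fitted effect of over 50% in size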
Large screens that a line does not name were inactive. The call rests on the fitted dose curve; in most records, active means well fitted curve in the direction sought with a large enough effect; inconclusive means small, poorly fitted or top-dose-only effect, or another doubt; inactive means no such curve, though single readings can be large; an effect the other way counts as inactive or inconclusive.

CCC(C(=O)NC1CCCC1)N(C(=O)c1snc(C(N)=O)c1N)c1ccc(C)cc1C (stereo not drawn)	none (no result: KinaseGlo FLuc)
Fc1ccccc1Cn1cc(C(=S)N2CCOCC2)c2ccccc21	RORgamma inh inconclusive (no result: KinaseGlo FLuc)
Cc1nc(NCCO)c2nc(-c3ccccc3)n(CCN(C)C)c2n1	none
COc1ccccc1Oc1ccc2c(c1)C(=O)N(c1cccc(O)c1)C2=O	VP16 counter inconclusive
COC(=O)C[C@H]1c2ccccc2C2=C(C[C@@H](C)[C@H]3C(=O)N(c4ccccc4)C(=O)[C@@H]23)N1C(=O)OC	none (no result: RORgamma inh, VP16 counter)
COc1ccc(CCn2c(-c3ccc(Cl)cc3)n[nH]c2=S)cc1OC	RORgamma inh 1.6µM, VP16 counter inconclusive
CC(=O)N1N=C(c2ccc3ccccc3c2)OC12CCCC2	none (no result: KinaseGlo FLuc)
Nc1nnnn1CC(=O)N/N=C/C=C/c1ccccc1	none (no result: KinaseGlo FLuc)
S=C(NCCc1ccc(Cl)cc1)NC1CC1	RORgamma inh 2.5µM, VP16 counter 8.9µM
Cc1cccc(C(=O)NC(=S)Nc2ccc(S(=O)(=O)N(C)c3ccccc3)cc2)c1	RORgamma inh 11µM, VP16 counter inconclusive
N#Cc1c(NC(=O)C2CC(c3ccccc3O)=NO2)sc2c1CCC2 (stereo not drawn)	RORgamma inh inconclusive, VP16 counter inconclusive
CC(C)(C)NC(=O)NC(=O)CSc1cccc(C(F)(F)F)c1	none
CC(C)c1c(C(=O)Nc2ccccc2)c(-c2ccccc2)c(-c2ccc(F)cc2)n1CC[C@@H](O)C[C@@H](O)CC(=O)O	none
CCc1ccc(OCC(=O)Nc2ncn[nH]2)cc1	VP16 counter inconclusive
NC(=O)C(c1cccc(Cl)c1)c1ncc(C(F)(F)F)cc1Cl (stereo not drawn)	none
Cc1cccc(-c2noc(CNS(=O)(=O)c3ccccc3)n2)c1	none (no result: KinaseGlo FLuc)
S=c1[nH]nc(COc2cccc(Cl)c2)n1Cc1ccccc1	RORgamma inh 1.41µM, VP16 counter inconclusive
O=C(N/N=C/c1cccc(C(F)(F)F)c1)c1ccccc1O	RORgamma inh 10µM, VP16 counter inconclusive
CC(C)CN=CC1=C(O)c2ccccc2C1=O	none (no result: KinaseGlo FLuc)
COC(=O)CCS(=O)(=O)c1nc(-c2ccccc2)cc(C(F)(F)F)n1	RORgamma inh 7.08µM, VP16 counter 5.62µM
O=C(Nc1ccc(-c2cccc(F)c2)cc1)C1CCCN(Cc2ccccn2)C1 (stereo not drawn)	RORgamma inh 13µM, VP16 counter 11µM (no result: KinaseGlo FLuc)
COc1ccc(-n2nc(C(C)=O)c(=O)[nH]c2=O)cc1	RORgamma inh inconclusive
COCCCNc1nc2ccccc2nc1NS(=O)(=O)c1ccc(C)cc1C	none (no result: KinaseGlo FLuc)
COc1ccccc1/C=C/C=N/n1c(-c2ccc(Cl)cc2)n[nH]c1=S	none (no result: KinaseGlo FLuc)
O=C(c1ccccc1)N1N=C(c2ccccc2)CC1c1ccccc1O (stereo not drawn)	RORgamma inh 4.5µM, VP16 counter 4µM
CCCNC(=O)Cn1nc([N+](=O)[O-])c([N+](=O)[O-])c1C	VP16 counter inconclusive
Cc1occc1C(=O)N/N=C/c1ccc(N(C)C)cc1	RORgamma inh 10µM, VP16 counter inconclusive (no result: KinaseGlo FLuc)
CCOC(=O)c1c(NC(=S)Nc2ccccc2)sc(C)c1C	RORgamma inh 3.5µM, VP16 counter inconclusive
Cc1ccc2nc(N/C(N)=N/S(=O)(=O)c3ccc([N+](=O)[O-])cc3)nc(C)c2c1	none
CCn1c(SCC(=O)NCc2ccccc2)nc2nc3c(cc2c1=O)CCCC3	none
CC(C)[C@@H](CC(=O)N[C@@H]1CCNC[C@H]1C(=O)N[C@H](CC(=O)N[C@@H](CCC(=O)O)CC(=O)O)Cc1c[nH]c2ccccc12)NC(=O)C[C@H](Cc1ccccc1)NC(=O)[C@@H]1CCCC[C@H]1N	none
CN(C)c1ccc(C(=O)N=c2sccn2C)cc1[N+](=O)[O-]	none (no result: KinaseGlo FLuc)
CN(Cc1nc2ccccc2c(=O)[nH]1)c1ccccc1	none
COc1ccc(COC2OC[C@]3(C)[C@H]4C5=C(CN3C(=O)OC(C)(C)C)[C@H](C)C(CO)C(CO)C5CC[C@@H]24)cc1 (stereo partly drawn)	none
CCN(C(=S)Nc1cc(S(=O)(=O)N2CCOCC2)ccc1Cl)c1cccc2ccccc12	RORgamma inh inconclusive, VP16 counter 22µM
N#Cc1ccc(-c2nc3cc(Cl)ccc3c(=O)n2O)cc1	VP16 counter inconclusive (no result: KinaseGlo FLuc)
Cc1c(NC(=O)c2ccc(-c3cccc([N+](=O)[O-])c3)o2)c(=O)n(-c2ccccc2)n1C	none
CCCCOc1ccc(CSCCN)cc1Cl	RORgamma inh 1.3µM, VP16 counter 2µM (no result: KinaseGlo FLuc)
C/C=C/OC(=O)NC(c1cccc(C)c1)[C@@]1(C(=O)OCC)CCCC1=O (stereo partly drawn)	none (no result: KinaseGlo FLuc)
Cc1[nH]n(C(N)=S)c(=O)c1N=Nc1ccc([N+](=O)[O-])cc1Cl	RORgamma inh 0.71µM, VP16 counter 3.5µM (no result: KinaseGlo FLuc)
Cc1cccc(C(=O)Oc2ccc(/C=N/NC(=O)c3ccc(O)cc3)cc2)c1	VP16 counter inconclusive (no result: KinaseGlo FLuc)
CCNC(=S)NNc1nc(N2CCCCC2)nc(N2CCOCC2)n1	RORgamma inh 14µM, VP16 counter inconclusive
COc1cccc(NC(=O)N2C3CCCC2CC(NC(=O)C(C)(C)C)C3)c1 (stereo not drawn)	none (no result: KinaseGlo FLuc)
O=C(NC(=S)N1CCN(c2nc(-c3ccccc3)cs2)CC1)c1cccnc1	RORgamma inh 0.11µM, VP16 counter 0.0079µM
COCCn1c(-c2ccccc2F)n[nH]c1=S	none
CCOC(N)=O	none
COc1ccc(C2=NN(C(=O)c3ccccc3)C(c3ccc(OC)c(OC)c3)C2)c(OC(C)=O)c1 (stereo not drawn)	none (no result: KinaseGlo FLuc)
Cc1ccc(C2=Nc3ccccc3N(C(=O)c3ccccc3)C(C)C2)cc1 (stereo not drawn)	none
CCOc1ccccc1N1CCN(C(=O)CNC(=O)c2ccc(OC)c(OC)c2)CC1	none (no result: KinaseGlo FLuc)
Cc1nc(NC(=O)CC(C)C)sc1-c1csc(Nc2ccc(Cl)cc2)n1	RORgamma inh inconclusive, VP16 counter inconclusive
COc1ccc(-c2ccc(OC)c(C3C4C=CCC(C)C4C(=O)N3Cc3ccccc3)c2)cc1OC (stereo not drawn)	none (no result: KinaseGlo FLuc)
CCCCCCCCCC(=O)N/N=C(\C)c1cccnc1	RORgamma inh inconclusive, VP16 counter inconclusive
COc1ccc(C2CC3(CC(C)(C)NC(=S)N3)Oc3cc(O)cc(C)c32)cc1OC (stereo not drawn)	RORgamma inh inconclusive
CCC(C)c1ccc(NC(=S)NC(C)C2CCCO2)cc1 (stereo not drawn)	RORgamma inh 6.3µM, VP16 counter 18µM
S=C(NCc1ccccc1)NCc1ccccn1	RORgamma inh inconclusive (no result: KinaseGlo FLuc)
CCNC(=S)N/N=C/c1ccc(-c2ccccc2)o1	RORgamma inh 0.316µM, KinaseGlo FLuc inconclusive, VP16 counter 1.41µM
N#C/C(=C\c1c[nH]c2ccccc12)C(N)=O	none (no result: KinaseGlo FLuc)
Cc1ccc(-c2cc(-c3cccc(F)c3)n[nH]2)c(O)c1	RORgamma inh 11µM, VP16 counter 10µM
O=C(O)CCC(=O)NN1C(=O)c2ccccc2NC1c1ccc(F)cc1 (stereo not drawn)	none (no result: KinaseGlo FLuc)
COC(C(=O)N/N=C(\C)CC(=O)Nc1ccc(N(C)C)cc1)c1ccccc1 (stereo not drawn)	RORgamma inh 12.6µM
Fc1ccc(CCNC(=S)Nc2ccc(F)cc2)cc1	RORgamma inh 1µM, VP16 counter 0.891µM (no result: KinaseGlo FLuc)
CC[C@H](C)[C@H](NC(=O)[C@H](C)NC(=O)CNC(=O)[C@H](CCCN=C(N)N)NC(=O)[C@H](C)NC(=O)[C@H](CC(C)C)NC(=O)[C@H](CCC(=O)O)NC(=O)[C@H](CC(C)C)NC(=O)[C@H](C)NC(=O)[C@@H](N)CCC(=O)O)C(=O)N[C@@H](Cc1ccccc1)C(=O)N[C@@H](CCC(N)=O)C(=O)N[C@@H](C)C(=O)O	none (no result: KinaseGlo FLuc)
COc1ccc(C(=O)Nc2ccc(C)cn2)c(OC)c1	RORgamma inh 4µM, KinaseGlo FLuc inconclusive, VP16 counter 4µM
O=Nc1c(O)n(Cc2cccc(Cl)c2)c2ccccc12	none
O=C(N/N=C/C=C/c1ccccc1[N+](=O)[O-])c1cc(-c2cccnc2)nc2ccccc12	RORgamma inh 7.1µM, VP16 counter 5.6µM
CCCc1ccc(C(=O)NNc2cccc(C)c2)cc1	none (no result: KinaseGlo FLuc)
COc1ccc(OCC(=O)N/N=C2\CCCc3ccccc32)cc1	RORgamma inh inconclusive (no result: KinaseGlo FLuc)
NC(=O)Nc1ccc(C(=O)OCC(=O)Nc2cccc(S(=O)(=O)NC3=NCCCCC3)c2)cc1	none (no result: KinaseGlo FLuc)
O=C(CSCc1nc2ccccc2[nH]1)Nc1ccc2ccccc2c1	none (no result: KinaseGlo FLuc)
